Screens: PubChem BioAssay, several laboratories
Smad3 inh = inhibitors of human Smad3 transcription factor binding; inhibition, % at 25 µM; P84022; 0.29% of 88,000 active; TR-FRET Smad3/Dy647-FoxH1 peptide binding, europium anti-His;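 active = compounds that reduce the energy-transfer binding signal between the protein and its labelled peptide by more than half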;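 also: 0% = Smad3 plus labelled peptide maximal FRET and 100% = peptide-only background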
Target sequence (P84022 whole entry, looked up): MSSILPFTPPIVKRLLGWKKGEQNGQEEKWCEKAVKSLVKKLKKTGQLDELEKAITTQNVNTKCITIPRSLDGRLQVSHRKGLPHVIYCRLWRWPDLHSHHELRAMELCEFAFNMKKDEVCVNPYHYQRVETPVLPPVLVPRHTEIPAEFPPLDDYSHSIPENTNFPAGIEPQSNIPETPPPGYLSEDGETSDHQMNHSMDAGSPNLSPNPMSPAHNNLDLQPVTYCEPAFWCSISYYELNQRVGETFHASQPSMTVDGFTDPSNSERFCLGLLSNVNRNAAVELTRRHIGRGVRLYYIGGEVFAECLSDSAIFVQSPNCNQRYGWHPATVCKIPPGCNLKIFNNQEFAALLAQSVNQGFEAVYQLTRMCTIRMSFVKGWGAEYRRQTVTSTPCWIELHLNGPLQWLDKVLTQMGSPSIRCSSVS
Candida biofilm = kills Candida albicans biofilms | C. albicans biofilm + clotrimazole, Alamar Blue | inhibition, % at 6 µM | 0.14% of 85,000 active;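 active = inhibition above 20%; inactive = inhibition below 20%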;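 also: preformed 24 hr biofilms exposed to compound for 48 hr; 0% = biofilm without compound and 100% = blank killed by clotrimazole plus chlorhexidine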
ERa coact pot = enhances coactivator binding to human estrogen receptor alpha. P03372. AID 639. TR-FRET ERalpha-LBD/SRC-Cy5 coactivator binding, 2 h; 100 = basal binding, no effect. coactivator binding (% of control), % at 25.6 µM. 1.3% of 86,000 active; in the data active = activity above about 200%;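 also: binding measured in presence of low estradiol as agonist stimulus; 0% = peptide alone without receptor and 100% = receptor with peptide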
ERa coact inh = ER-alpha (human) coactivator binding inhibition; P03372; TR-FRET ER-alpha LBD / SRC-1 peptide, estradiol-bound; inhibition, % at 25.6 µM; 1.7% of 86,000 active; AID 629; in the data active = inhibition above about 50%;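 also: 0% = receptor plus peptide control and 100% = peptide only without receptor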
ERb coact inh = blocks coactivator binding to human estrogen receptor beta | AID 633 | 1.3% of 86,000 active | inhibition, % at 25.6 µM | TR-FRET ER-beta LBD / SRC1-Cy5 peptide binding; receptor agonist-loaded with 1 µM estradiol;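 active = compounds whose percent inhibition of the receptor-coactivator binding signal exceeds about 50% in the single-dose screen, limit read from the data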;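 also: 0% = receptor plus peptide wells without compound and 100% = peptide-only wells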
FAK blocker = blocks human focal adhesion kinase activity | Q05397 | biochemical FAK kinase activity assay | inhibition, %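 (tested at 7 µM)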 | 0.84% of 97,000 active | AID 727; in the data active = inhibition above about 19%;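 also: 0% = DMSO and 100% = reference compound high control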
Active calls of the source: *; · = no result shown; [ ] = another dose, or the depositor's remark. Rows were chosen to be rich in hits. Some 3.3% of all compounds tested hit in one or more screens of this group.

SMILES | Smad3 inh | Candida biofilm | ERa coact pot | ERa coact inh | ERb coact inh | FAK blocker
CCc1cccc2c(C=C(C#N)C#N)cn(CC(=O)N3CCCC3)c12 | · | · | · | · | · | 4
O=C(CSc1nc2ccccc2o1)c1ccc2c(c1)OCCO2 | 14 | 7 | 108 | 3 | -7 | 7
COc1cc(C2c3c(oc4ccc(Cl)cc4c3=O)C(=O)N2Cc2ccco2)cc(OC)c1OC (centres undefined) | 6 | 6 | 23 | 56* | 44 | ·
CCc1ccc(C(=O)CSc2n[nH]c(-c3ccncc3)n2)cc1 | 6 | 6 | 101 | 9 | -20 | 4
COc1ccc(-c2ccc(-c3noc(-c4ccccc4OC)n3)c(OC)n2)cc1 | -7 | -8 | 231* | 33 | 4 | -4
Cc1cc(C)nc(-n2nc(C)cc2NC(=O)CNCc2ccccc2)n1 | -11 | 5 | 91 | -9 | 91*[fluorescence artefact?] | 2
O=c1c2[nH]c3ccccc3c2ncn1CCC1=CCCCC1 | 3 | 4 | 308*[fluorescence artefact?] | 3 | 45 | 8
O=C(COC(=O)c1cccs1)NCc1ccccc1 | 2 | 3 | 136 | -2 | -10 | -1
O=C(Nc1ccccc1N1CCOCC1)c1cc(-c2ccco2)nc2ccccc12 | 14 | 11 | 40 | 87*[fluorescence artefact?] | 79* | 1
Fc1ccc(CSc2ncnc3c2oc2ccccc23)cc1 | 24 | 10 | 192 | 44 | 56*[fluorescence artefact?] | ·
CCOC(=O)c1cc2ccccc2n1CCN(CC)CC | 1 | 0 | 102 | 52* | -6 | 0
CCCCn1c2nc3ccccc3nc2c2c(=O)n(CCC(C)C)cnc21 | -5 | -3 | 95 | -1 | 10 | 4
CN(C)S(=O)(=O)N(CC(=O)Nc1ccccc1C(F)(F)F)c1ccccc1 | -1 | 4 | 67 | 70*[fluorescence artefact?] | 34 | 2
Cc1nn2c(-c3cccc(NC(=O)CSc4nc5ccccc5o4)c3)nnc2c2ccccc12 | -14 | 2 | 200 | 69*[fluorescence artefact?] | 55* | 2
COC(=O)c1cc(COc2ccc3c(c2)oc(=O)c2ccccc23)c(C)o1 | -4 | 5 | 230* | 30 | 23 | -3
O=C1CCCC2=C1C1(O)C(=O)c3ccccc3C1(O)O2 (centres undefined) | 66* | 2 | 125 | 3 | -10 | 0
CCn1nnnc1SCC(=O)Nc1nc(C)c(C)s1 | 2 | 7 | 119 | -5 | 3 | -1
Cc1[nH]n(-c2ccccc2)c(=O)c1C(c1ccc(O)c([N+](=O)[O-])c1)c1c(C)[nH]n(-c2ccccc2)c1=O | · | · | · | · | · | 7
C/C(=N\NC(=O)C(NC(=O)c1ccccc1)C(C)C)c1ccccc1 (centres undefined) | · | · | · | · | · | -2
CCCCCCC1CCC(C(=O)NC(CCSC)C(=O)NC(C(=O)OC)C(C)C)CC1 (centres undefined) | -5 | 37* | 96 | -6 | -13 | 0
Cc1cccc(-n2c(O)c(C=Nc3ccc4c(c3)OCO4)c3ccccc3c2=O)n1 | 8 | 9 | 49 | 71*[fluorescence artefact?] | 26 | ·
CCCCOc1ccc(Br)cc1/C(C)=N/NC1=NCCN1 | -9 | 2 | 36 | 18 | 19 | 0
COc1ccc(C)cc1NC(=O)c1cnc2scc(C)n2c1=O | 7 | 4 | 216*[fluorescence artefact?] | 20 | 9 | ·
c1coc(-c2nc3ccccc3nc2-c2ccco2)c1 | 8 | 9 | 28 | 84*[fluorescence artefact?] | 93*[fluorescence artefact?] | ·
O=C(Nc1ccc(-c2nc3ncccc3o2)cc1)c1ccco1 | 11 | 6 | 83 | 34 | 36 | 14
SMILES | Smad3 inh | Candida biofilm | ERa coact pot | ERa coact inh | ERb coact inh | FAK blocker
COc1ccc(N(CC(=O)O)N=O)cc1 | 20 | · | · | · | · | ·
O=S1(=O)CC(O)C(N2CCC(c3ccccc3)CC2)C1 (centres undefined) | -7 | -1 | 128 | 5 | 17 | -2
Cc1ccc(C2NC(=O)c3c(sc4c3CCN(C)C4)N2)o1 (centres undefined) | -3 | 4 | 87 | -14 | 21 | 0
COc1ccc(-c2ccc(-c3noc(-c4cccc(OC)c4)n3)c(OC)n2)cc1 | · | · | · | · | · | 2
CCCCC(CC)Cn1c2nc3ccccc3nc2c2c(=N)oc(C)nc21 (centres undefined) | -7 | 5 | 267*[fluorescence artefact?] | 21 | 44 | 3
CCOC(=O)CC(=O)CSc1nc(N)c(C#N)c(-c2ccc(F)cc2)c1C#N | -10 | 6 | 107 | -3 | -9 | 7
Cc1nc2c(ccc3nc(NC(=O)c4ccc(S(=O)(=O)N(C)C)cc4)sc32)s1 | 28 | 3 | 241*[fluorescence artefact?] | 19 | 12 | -3
Cc1ccc(S(=O)(=O)Oc2cc(S(=O)(=O)O)cc3cc(S(=O)(=O)O)cc(N)c23)cc1 | 6 | · | · | · | · | ·
c1ccc(-n2nnnc2-c2cnc(-c3cccnc3)nc2-c2cccs2)cc1 | 17 | -3 | 84 | 2 | 5 | 1
CN(C)c1ccc(C(c2ccc(N(C)C)cc2)c2ccc([N+](=O)[O-])cc2)cc1 | 22 | · | · | · | · | ·
Nc1nc(SCC(=O)C2CCC(Br)CC2)c2[nH]cnc2n1 (centres undefined) | 8 | · | · | · | · | ·
CCOC(=O)Cc1csc(NC(=O)CCN2C(=O)c3ccccc3C2=O)n1 | -3 | 10 | 98 | 2 | 97*[fluorescence artefact?] | 5
COc1ccc2c(c1)c(=O)oc1cc(OCC(=O)N3CCC(C)CC3)ccc12 | -5 | 7 | 133 | 59* | 60* | 7
Cc1ccc(NS(=O)(=O)c2ccc(OCC(=O)NCc3ccco3)cc2)cc1 | 10 | 8 | 97 | -12 | -7 | -1
O=C(Cn1nnc(-c2ccc(N3CCOCC3)cc2)n1)OC1CCCCC1 | -12 | · | 208* | 2 | -3 | 2
CCCCc1ccc(NC(=O)OC)cc1 | 9 | -1 | 531*[fluorescence artefact?] | -11 | 19 | ·
COc1ccc(C(=O)N2CCC(C(=O)Nc3ccccc3OC)CC2)cc1 | 1 | 0 | 223*[fluorescence artefact?] | -14 | -15 | -2
C[C@@H](C[C@H](N)C(=O)O)C(=O)O | -6 | · | · | · | · | ·
COc1ccc(Cc2ccc3[nH]c(=O)cc(C)c3c2)cc1S(=O)(=O)O | 19 | · | · | · | · | ·
COc1ccc(OCC(=O)OCCN2C(=O)c3ccccc3C2=O)cc1 | -6 | 1 | 116 | 59*[fluorescence artefact?] | 42 | 11
CCCCn1c(NC(=O)CC)c(C#N)c2nc3ccccc3nc21 | 16 | 2 | 221*[fluorescence artefact?] | 72* | 43 | 2
C=C(C)CSc1nc(N)c(C#N)c(-c2ccc(C)cc2)c1C#N | 6 | 5 | 108 | -3 | -1 | -1
CN(C)Cc1cc(C(C)(C)C)cc(CN(C)C)c1O | 7 | · | · | · | · | ·
O=C(CSc1nnc(-c2cccc(Cl)c2)o1)Nc1ccc2c(c1)OCCO2 | 6 | 8 | 145 | 54*[fluorescence artefact?] | 22 | 1
COc1ccc(CC(=O)OCc2cc3cccc(C)c3[nH]c2=O)cc1 | 4 | 8 | 131 | -2 | 8 | 1
CCCOC(=O)CSc1nc(N)c(C#N)c(-c2ccco2)c1C#N | 13 | 6 | 120 | 4 | 22 | 9
Cc1ccccc1-n1c(SC/C(O)=C(\C#N)c2nc3ccccc3[nH]2)nnc1-c1ccncc1 | 5 | · | 78 | 62*[fluorescence artefact?] | 54* | ·
C/C(CC/C(C)=N/O)=N\O | 16 | · | · | · | · | ·
